Assay results as given in the supplement of paper PMC10849652.
Of roughly 7,900 targets only a part is listed; those with a hit were picked by preference. About 0.6% of all pairs of compound and target were hits. Values without a mark were called inactive.

Legend:
Assay in all cases: log2 fold change, soluble protein after heating vs DMSO (PISA); higher = thermal stabilisation; K562 cells, 10 uM, 30 min; active = over 0.2 and 3.5 SD of the protein, either way, in both replicates (recomputed)
bafetinib = compound: Cc1ccc(NC(=O)c2ccc(CN3CC[C@H](N(C)C)C3)c(C(F)(F)F)c2)cc1Nc1nccc(-c2cncnc2)n1 [bafetinib]
Procedure, shortened: (§1)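 Soluble protein was defined as the supernatant after 21,000xg for 90 min. It came from K562 cells at 2×10^6 cells/mL given 10 μM compound for 30 min, heated in aliquots for 3 min across 48°C-58°C, pooled, and extracted in PBS with 0.5% NP-40 at 4°C, and was quantified by TMTpro 16plex LC-MS/MS with equalised channel sums. Thermal stability against control samples, from duplicates, is reported as log2 fold change.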

[1] = compound: Cc1cccc(CC(=O)N2CCc3c2ccc(-c2cn(C)c4ncnc(N)c24)c3F)n1
Procedure, shortened: as §1

nilotinib = compound: Cc1cn(-c2cc(NC(=O)c3ccc(C)c(Nc4nccc(-c5cccnc5)n4)c3)cc(C(F)(F)F)c2)cn1 [nilotinib]
Procedure, shortened: as §1

[2] = compound: Cc1nc(Nc2n[nH]c3c2CN(C(=O)N[C@H](CN(C)C)c2ccccc2)C3(C)C)c2sccc2n1
Procedure, shortened: as §1

dasatinib = compound: Cc1nc(Nc2ncc(C(=O)Nc3c(C)cccc3Cl)s2)cc(N2CCN(CCO)CC2)n1 [dasatinib]
Procedure, shortened: as §1

[3] = compound: Cc1ncc(-c2ccnc(Nc3ccc(S(C)(=O)=O)cc3)n2)n1C(C)C
Procedure, shortened: as §1

[4] = compound: Cn1cc(-c2ccc3c(c2)CCN3C(=O)Cc2cccc(C(F)(F)F)c2)c2c(N)ncnc21
Procedure, shortened: as §1

[5] = compound: Cn1cc(-c2ccc3nnc(C(F)(F)c4ccc5ncccc5c4)n3n2)cn1
Procedure, shortened: as §1

tipifarnib = compound: Cn1cncc1[C@@](N)(c1ccc(Cl)cc1)c1ccc2c(c1)c(-c1cccc(Cl)c1)cc(=O)n2C [tipifarnib]
Procedure, shortened: as §1

mubritinib = compound: FC(F)(F)c1ccc(/C=C/c2nc(COc3ccc(CCCCn4ccnn4)cc3)co2)cc1 [mubritinib]
Procedure, shortened: as §1

[6] = compound: NC(=O)Nc1cc(-c2cccc(F)c2)sc1C(=O)N[C@H]1CCCNC1
Procedure, shortened: as §1

[7] = compound: NC(=O)c1cnc(N[C@@H]2CCCC[C@@H]2N)nc1Nc1cccc(-n2nccn2)c1
Procedure, shortened: as §1

[8] = compound: NC1(c2ccc(-c3nc4ccn5c(=O)[nH]nc5c4cc3-c3ccccc3)cc2)CCC1
Procedure, shortened: as §1

[9] = compound: NCC(=O)Nc1ccc(-n2nc(C(F)(F)F)cc2-c2ccc3c(ccc4ccccc43)c2)cc1
Procedure, shortened: as §1

entinostat = compound: Nc1ccccc1NC(=O)c1ccc(CNC(=O)OCc2cccnc2)cc1 [entinostat]
Procedure, shortened: as §1

vorinostat = compound: O=C(CCCCCCC(=O)Nc1ccccc1)NO [vorinostat]
Procedure, shortened: as §1

citarinostat = compound: O=C(CCCCCCNC(=O)c1cnc(N(c2ccccc2)c2ccccc2Cl)nc1)NO [citarinostat]
Procedure, shortened: as §1

silmitasertib = compound: O=C(O)c1ccc2c(c1)nc(Nc1cccc(Cl)c1)c1ccncc12 [silmitasertib]
Procedure, shortened: as §1

[10] = compound: O=C1NC(=O)C(c2cnc3ccccn23)=C1c1cn2c3c(cc(F)cc13)CN(C(=O)N1CCCCC1)CC2
Procedure, shortened: as §1

[11] = compound: c1cc(OCCN2CCCCC2)cc(-c2n[nH]c3ccc(-c4nnc[nH]4)cc23)c1
Procedure, shortened: as §1

UniProt Q14157, sequence (Q14157 whole entry, looked up): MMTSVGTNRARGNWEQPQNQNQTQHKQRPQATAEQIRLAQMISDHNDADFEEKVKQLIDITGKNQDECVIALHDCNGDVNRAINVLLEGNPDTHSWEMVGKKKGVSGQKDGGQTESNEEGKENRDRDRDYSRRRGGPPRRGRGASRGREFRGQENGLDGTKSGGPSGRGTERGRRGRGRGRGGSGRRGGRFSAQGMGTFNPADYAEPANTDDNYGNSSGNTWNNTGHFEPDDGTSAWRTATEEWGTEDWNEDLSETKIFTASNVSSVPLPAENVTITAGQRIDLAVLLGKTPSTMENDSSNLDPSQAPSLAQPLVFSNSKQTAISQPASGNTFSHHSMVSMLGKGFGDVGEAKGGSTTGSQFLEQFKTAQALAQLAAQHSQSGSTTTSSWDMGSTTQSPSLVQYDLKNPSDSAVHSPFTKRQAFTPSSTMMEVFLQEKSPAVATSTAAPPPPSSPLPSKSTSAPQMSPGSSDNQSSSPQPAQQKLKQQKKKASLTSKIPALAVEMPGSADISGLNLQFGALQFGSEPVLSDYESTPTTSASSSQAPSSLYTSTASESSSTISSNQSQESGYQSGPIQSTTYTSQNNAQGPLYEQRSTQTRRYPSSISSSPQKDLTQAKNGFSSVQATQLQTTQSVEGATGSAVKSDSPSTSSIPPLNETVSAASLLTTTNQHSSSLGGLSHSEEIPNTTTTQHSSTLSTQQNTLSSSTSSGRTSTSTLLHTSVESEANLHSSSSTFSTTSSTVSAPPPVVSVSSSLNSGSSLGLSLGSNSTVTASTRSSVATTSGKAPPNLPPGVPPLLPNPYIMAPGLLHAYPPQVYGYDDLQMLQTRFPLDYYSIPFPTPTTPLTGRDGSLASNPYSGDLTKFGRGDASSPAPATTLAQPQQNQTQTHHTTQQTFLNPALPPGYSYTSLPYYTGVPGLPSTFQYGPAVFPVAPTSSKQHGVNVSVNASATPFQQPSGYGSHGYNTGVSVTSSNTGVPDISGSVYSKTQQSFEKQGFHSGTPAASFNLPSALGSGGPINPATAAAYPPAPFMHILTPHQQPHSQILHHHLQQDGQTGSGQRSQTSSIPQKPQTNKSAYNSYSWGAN
UniProt P12270, sequence (P12270 whole entry, looked up): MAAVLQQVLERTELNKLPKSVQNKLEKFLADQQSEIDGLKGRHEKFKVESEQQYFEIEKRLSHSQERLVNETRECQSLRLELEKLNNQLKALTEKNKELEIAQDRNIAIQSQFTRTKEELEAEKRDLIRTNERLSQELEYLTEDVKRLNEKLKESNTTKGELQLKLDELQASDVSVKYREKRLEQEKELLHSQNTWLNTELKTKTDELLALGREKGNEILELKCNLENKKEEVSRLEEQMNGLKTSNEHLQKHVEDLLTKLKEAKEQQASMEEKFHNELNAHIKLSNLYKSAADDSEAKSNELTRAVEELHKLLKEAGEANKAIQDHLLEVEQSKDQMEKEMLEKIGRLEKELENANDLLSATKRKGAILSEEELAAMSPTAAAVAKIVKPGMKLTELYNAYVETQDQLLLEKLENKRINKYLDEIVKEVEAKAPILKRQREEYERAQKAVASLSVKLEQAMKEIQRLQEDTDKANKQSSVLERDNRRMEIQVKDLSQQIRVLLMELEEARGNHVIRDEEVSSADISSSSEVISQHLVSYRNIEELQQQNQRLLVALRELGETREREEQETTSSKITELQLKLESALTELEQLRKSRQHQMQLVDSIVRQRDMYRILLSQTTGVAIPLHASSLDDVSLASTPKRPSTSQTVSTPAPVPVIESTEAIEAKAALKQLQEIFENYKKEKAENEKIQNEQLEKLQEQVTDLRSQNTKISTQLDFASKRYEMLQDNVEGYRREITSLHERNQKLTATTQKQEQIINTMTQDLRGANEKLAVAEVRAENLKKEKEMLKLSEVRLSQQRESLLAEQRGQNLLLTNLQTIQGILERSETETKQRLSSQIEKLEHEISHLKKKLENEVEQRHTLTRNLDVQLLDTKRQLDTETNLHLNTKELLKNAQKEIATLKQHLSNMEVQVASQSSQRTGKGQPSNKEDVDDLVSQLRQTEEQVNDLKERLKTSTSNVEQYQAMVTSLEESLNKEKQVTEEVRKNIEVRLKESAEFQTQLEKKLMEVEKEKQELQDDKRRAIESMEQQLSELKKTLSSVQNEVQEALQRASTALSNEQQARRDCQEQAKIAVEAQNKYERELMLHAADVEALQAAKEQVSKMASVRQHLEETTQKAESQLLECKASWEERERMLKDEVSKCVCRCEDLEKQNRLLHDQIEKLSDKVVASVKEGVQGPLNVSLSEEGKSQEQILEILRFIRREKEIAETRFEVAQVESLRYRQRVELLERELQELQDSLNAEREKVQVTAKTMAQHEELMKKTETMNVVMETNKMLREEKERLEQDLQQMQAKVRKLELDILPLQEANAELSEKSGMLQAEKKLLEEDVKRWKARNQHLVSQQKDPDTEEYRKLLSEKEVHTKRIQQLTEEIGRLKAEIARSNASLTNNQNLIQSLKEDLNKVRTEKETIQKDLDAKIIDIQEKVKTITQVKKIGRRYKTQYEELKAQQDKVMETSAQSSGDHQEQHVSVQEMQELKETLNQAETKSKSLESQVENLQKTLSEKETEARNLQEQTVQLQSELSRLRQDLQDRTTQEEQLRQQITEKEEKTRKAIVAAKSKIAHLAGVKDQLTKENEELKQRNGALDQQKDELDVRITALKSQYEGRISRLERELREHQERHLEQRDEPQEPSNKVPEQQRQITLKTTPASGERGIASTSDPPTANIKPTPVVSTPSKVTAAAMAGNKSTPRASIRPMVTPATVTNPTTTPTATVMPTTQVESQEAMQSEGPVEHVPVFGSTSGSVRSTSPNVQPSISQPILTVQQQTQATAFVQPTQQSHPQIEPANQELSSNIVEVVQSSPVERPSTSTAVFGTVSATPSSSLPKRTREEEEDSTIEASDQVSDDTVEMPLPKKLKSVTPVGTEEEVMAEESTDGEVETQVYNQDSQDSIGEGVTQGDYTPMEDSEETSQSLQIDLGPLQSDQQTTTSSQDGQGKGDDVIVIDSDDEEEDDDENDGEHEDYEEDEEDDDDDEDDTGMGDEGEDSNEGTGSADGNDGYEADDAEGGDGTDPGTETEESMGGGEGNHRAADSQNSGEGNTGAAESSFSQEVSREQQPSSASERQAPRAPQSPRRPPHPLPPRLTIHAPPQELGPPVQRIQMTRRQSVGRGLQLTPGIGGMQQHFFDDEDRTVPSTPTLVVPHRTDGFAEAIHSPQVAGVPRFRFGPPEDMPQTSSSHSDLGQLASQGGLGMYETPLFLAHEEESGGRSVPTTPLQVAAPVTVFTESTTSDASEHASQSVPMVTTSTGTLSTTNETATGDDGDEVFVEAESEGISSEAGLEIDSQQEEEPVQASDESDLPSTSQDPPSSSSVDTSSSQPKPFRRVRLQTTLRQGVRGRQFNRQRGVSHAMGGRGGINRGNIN
UniProt Q9UEU0, sequence (Q9UEU0 whole entry, looked up): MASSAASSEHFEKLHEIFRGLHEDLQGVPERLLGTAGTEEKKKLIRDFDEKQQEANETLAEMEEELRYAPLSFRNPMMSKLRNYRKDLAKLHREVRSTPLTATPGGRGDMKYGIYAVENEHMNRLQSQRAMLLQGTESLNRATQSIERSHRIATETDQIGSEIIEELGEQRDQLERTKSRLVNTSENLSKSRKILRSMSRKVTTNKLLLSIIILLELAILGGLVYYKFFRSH
UniProt Q86UV5, sequence (Q86UV5 whole entry, looked up): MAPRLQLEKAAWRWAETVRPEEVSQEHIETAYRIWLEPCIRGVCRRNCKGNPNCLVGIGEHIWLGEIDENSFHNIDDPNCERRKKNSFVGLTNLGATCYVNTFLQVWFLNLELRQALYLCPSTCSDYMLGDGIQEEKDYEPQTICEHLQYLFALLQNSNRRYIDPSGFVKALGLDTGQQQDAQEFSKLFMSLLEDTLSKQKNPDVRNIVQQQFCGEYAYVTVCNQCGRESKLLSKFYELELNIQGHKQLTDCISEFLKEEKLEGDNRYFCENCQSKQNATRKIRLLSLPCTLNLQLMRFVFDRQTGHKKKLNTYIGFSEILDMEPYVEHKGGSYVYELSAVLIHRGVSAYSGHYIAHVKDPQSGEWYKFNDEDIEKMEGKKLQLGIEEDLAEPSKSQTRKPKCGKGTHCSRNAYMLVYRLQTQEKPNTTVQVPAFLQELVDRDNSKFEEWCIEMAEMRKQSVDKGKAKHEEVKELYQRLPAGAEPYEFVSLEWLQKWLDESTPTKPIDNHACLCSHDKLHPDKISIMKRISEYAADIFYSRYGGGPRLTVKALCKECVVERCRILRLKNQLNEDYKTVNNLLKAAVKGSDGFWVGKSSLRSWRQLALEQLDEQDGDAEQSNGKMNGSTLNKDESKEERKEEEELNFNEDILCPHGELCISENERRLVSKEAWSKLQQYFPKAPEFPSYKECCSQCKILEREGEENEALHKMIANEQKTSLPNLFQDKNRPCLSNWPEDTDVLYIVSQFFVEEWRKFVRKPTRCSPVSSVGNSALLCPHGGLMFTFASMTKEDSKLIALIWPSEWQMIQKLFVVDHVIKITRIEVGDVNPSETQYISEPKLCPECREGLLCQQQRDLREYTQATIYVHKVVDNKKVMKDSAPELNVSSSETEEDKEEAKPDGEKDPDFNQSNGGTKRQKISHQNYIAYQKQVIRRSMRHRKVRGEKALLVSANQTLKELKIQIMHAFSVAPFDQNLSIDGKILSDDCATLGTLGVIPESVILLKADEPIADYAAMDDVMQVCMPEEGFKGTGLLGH
UniProt P07951, sequence (P07951 whole entry, looked up): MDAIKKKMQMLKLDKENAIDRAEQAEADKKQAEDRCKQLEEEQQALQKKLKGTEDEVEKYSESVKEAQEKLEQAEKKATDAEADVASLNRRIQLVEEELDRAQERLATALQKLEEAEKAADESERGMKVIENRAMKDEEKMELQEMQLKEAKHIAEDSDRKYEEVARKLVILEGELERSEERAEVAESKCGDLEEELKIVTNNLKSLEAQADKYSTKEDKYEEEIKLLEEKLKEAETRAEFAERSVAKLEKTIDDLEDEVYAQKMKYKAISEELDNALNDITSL

Target | log2 fold change (bafetinib) | log2 fold change [1] | log2 fold change (nilotinib) | log2 fold change [2] | log2 fold change (dasatinib) | log2 fold change [3] | log2 fold change [4] | log2 fold change [5] | log2 fold change (tipifarnib) | log2 fold change (mubritinib) | log2 fold change [6] | log2 fold change [7] | log2 fold change [8] | log2 fold change [9] | log2 fold change (entinostat) | log2 fold change (vorinostat) | log2 fold change (citarinostat) | log2 fold change (silmitasertib) | log2 fold change [10] | log2 fold change [11]
UBA1 (UniProt P22314) | 0.034 | 0.187 | -0.089 | -0.062 | -0.216 | 0.062 | 0.027 | 0.121 | -0.235 | 0.395 (active) | -0.044 | -0.112 | -0.275 | -0.101 | 0.159 | 0.167 | 0.125 | 0.018 | -0.013 | -0.028
WNK1 isoform 7 (UniProt Q9H4A3) | -0.038 | 0.046 | -0.029 | -0.071 | 0.102 | 0.022 | 0.178 | -0.022 | -0.022 | 0.036 | 0.002 | 0.001 | -0.037 | -0.042 | 0.008 | -0.05 | 0.009 | -0.062 | -0.01 | -0.063
TRIP10 (UniProt Q15642) | -0.042 | 0.05 | 0.098 | -0.017 | -0.06 | -0.021 | 0.045 | 0.024 | -0.01 | 0.048 | -0.003 | -0.055 | -0.129 | -0.011 | 0.019 | -0.063 | 0 | 0.046 | -0.207 | -0.014
TNFRSF10A (UniProt O00220) | -0.044 | -0.051 | 0.061 | -0.055 | -0.015 | 0.058 | -0.082 | -0.005 | -0.054 | -0.05 | -0.097 | -0.019 | 0.06 | 0.029 | -0.202 | -0.178 | -0.011 | 0.028 | -0.069 | -0.07
VTI1A (UniProt Q96AJ9) | -0.004 | -0.061 | -0.006 | -0.001 | 0.004 | -0.005 | -0.001 | 0.01 | 0.081 | -0.007 | -0.07 | 0.014 | -0.125 | -0.014 | -0.009 | 0.028 | -0.016 | 0.051 | -0.01 | -0.039
UBAP2L isoform 1 (UniProt Q14157) | -0.006 | -0.043 | 0.013 | -0.134 | 0.058 | -0.056 | 0.064 | 0.034 | 0.076 | 0.07 | 0.071 | 0.076 | -0.064 | 0.039 | -0.043 | 0.041 | -0.022 | -0.031 | -0.012 | 0.03
TTC4 (UniProt O95801) | 0.036 | 0.116 | -0.034 | -0.094 | -0.137 | 0.003 | 0.019 | 0 | -0.077 | 0.061 | -0.071 | -0.047 | -0.064 | -0.073 | 0.069 | 0.077 | 0.064 | 0.074 | -0.051 | -0.014
TPM2 (UniProt P07951) | 0.034 | 0.003 | 0.126 | -0.097 | 0.072 | 0.064 | -0.019 | -0.015 | 0.086 | 0.025 | 0.119 | 0.081 | 0.157 | 0.201 | 0.077 | -0.077 | 0.103 | -0.07 | 0.162 | 0.171
XPO1 (UniProt O14980) | -0.003 | 0.042 | -0.114 | -0.037 | -0.154 | 0.001 | 0.005 | -0.008 | -0.159 | 0.042 | 0.034 | -0.056 | -0.249 (active) | -0.026 | 0.082 | 0.052 | 0.092 | 0.025 | 0.009 | -0.054
UCHL5 (UniProt Q9Y5K5) | 0.014 | 0.045 | -0.06 | -0.071 | -0.152 | 0.007 | 0.012 | 0 | -0.093 | -0.001 | -0.003 | -0.029 | -0.124 | -0.045 | 0.048 | 0.063 | 0.08 | 0.04 | -0.084 | -0.026
TPR (UniProt P12270) | -0.011 | -0.004 | 0.056 | 0.04 | 0.158 | 0.047 | -0.184 | -0.017 | 0.002 | 0.089 | 0.09 | -0.039 | 0.06 | -0.032 | -0.019 | -0.084 | 0.008 | 0.3 (active) | 0.085 | 0.005
USP48 isoform 8 (UniProt Q86UV5) | 0.005 | -0.089 | -0.097 | -0.362 | -0.139 | -0.073 | -0.041 | 0.097 | -0.11 | -0.021 | -0.077 | 0.002 | -0.235 | -0.125 | 0.351 | 0.178 | 0.177 | 0.094 | -0.177 | -0.157
TMEM192 (UniProt Q8IY95) | -0.148 | -0.083 | 0.019 | -0.002 | 0.109 | -0.042 | -0.034 | -0.051 | 0.051 | -0.032 | 0 | -0.01 | -0.374 (active) | 0.01 | -0.017 | -0.061 | -0.02 | 0.037 | 0.03 | -0.005
TMEM189-UBE2V1 (UniProt I3L0A0) | -0.038 | -0.035 | -0.012 | 0.229 (active) | -0.009 | 0.055 | 0.015 | 0.069 | 0.056 | 0.026 | 0.06 | -0.018 | -0.063 | -0.018 | -0.097 | 0.005 | 0.046 | -0.058 | 0.009 | -0.016
TSEN2 (UniProt Q8NCE0) | 0.008 | 0.032 | -0.05 | -0.112 | -0.132 | -0.034 | 0.05 | -0.013 | -0.005 | -0.16 | 0.212 | -0.008 | -0.126 | -0.024 | 0.052 | -0.003 | 0.005 | 0.197 | -0.015 | 0.008
VTI1B (UniProt Q9UEU0) | -0.064 | -0.177 | 0.013 | 0.015 | -0.011 | 0.027 | 0 | 0.037 | 0.085 | -0.055 | 0.023 | -0.006 | -0.084 | -0.054 | -0.031 | -0.035 | -0.001 | 0.114 | 0.054 | -0.03
